Shown are actives, neighbours in structure and some others; about 2.1% of the full set was active somewhere.
Abeta rescue: qHTS for compounds that reverse cellular toxicity of Amyloid beta (A-beta) peptide in yeast: Primary Screen. 0.063% of 410,000 active. Potency, µM (doses to about 46.1 µM), most hits filed as activators. yeast expressing A-beta42, growth rescue, OD600, 48 h; response scale: 0% DMSO, 100% iron-clioquinol control; further: nearly all actives have a fitted effect of over 55% in size
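Yeast growth medium received pinned compounds, then yeast cells expressing toxic A-beta were added; plates incubated at 30 C for 48 hr. Growth read as absorbance at 600 nm, normalized to DMSO and equimolar FeCl3 plus clioquinol controls.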
aSyn yeast inh: qHTS of alpha-syn Inhibitors; Yeast expressing alpha-synuclein, growth rescue, BacTiter-Glo, 24 h; Potency, µM (doses to about 46.1 µM), most hits filed as activators; 0.14% of 370,000 active; AID 652106, 2013; further: nearly all actives have a fitted effect of over 65% in size
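Screening used galactose-induced yeast with toxic alpha-synuclein levels, exposed to compound for 24 hr at 30 deg C. Cell growth, read with BacTiter-Glo luminescence, gave the measured signal.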
FUS suppressor: qHTS for Suppressors of FUS Proteinopathy: Primary screen using FUS-linked yeast assay | Potency, µM (top dose mostly 76.6 µM), usual class: activators | 0.24% of 390,000 active | S. cerevisiae FUS-expressing, growth rescue, OD600, 24 h; further: nearly all actives have a fitted effect of over 55% in size
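S. cerevisiae expressing FUS from galactose induction served as the toxicity model. Growth after 24hr at 30C, read as absorbance at 600 nm, indicates suppression of toxicity; compounds dosed at several concentrations.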
TDP-43 yeast inh: qHTS of TDP-43 Inhibitors | Potency, µM (top dose mostly 46.1 µM), hits mostly activators | TDP-43 expressing yeast growth rescue, BacTiter-Glo, 24 h | 1.8% of 410,000 active; further: nearly all actives have a fitted effect of over 50% in size
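Galactose-induced TDP-43 yeast, OD600=0.02, compound pinned; 24 hr, 30 deg C; BacTiter-Glo luminescence for growth. Inhibitors of TDP-43 toxicity read as activators.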
Numbers stand for hits. The call rests on the fitted dose curve; in most records, active means well fitted curve in the direction sought with a large enough effect; inconclusive means small, poorly fitted or top-dose-only effect, or another doubt; inactive means no such curve, though single readings can be large; an effect the other way counts as inactive or inconclusive.

Results for COC(=O)C1=C(c2ccc(OC(F)(F)F)cc2)C[C@@H]2CC[C@H]1N2C(=O)NCCNC(C)=O ?
Abeta rescue: inactive; aSyn yeast inh: inactive; FUS suppressor: inactive; TDP-43 yeast inh: inactive

Results for Cc1nc(-c2cccc(CN(C)C(=O)Oc3ccc([N+](=O)[O-])cc3)c2)no1 ?
Abeta rescue: inactive; aSyn yeast inh: inactive; FUS suppressor: inactive; TDP-43 yeast inh: 12.6µM

What do the screens show for `CC(C)(Oc1ccc(Cl)cc1)C(=O)OCC(=O)N1CCN(c2ccccc2)CC1`?
Abeta rescue: inactive; aSyn yeast inh: inactive; FUS suppressor: inactive; TDP-43 yeast inh: 14µM

How did COC(=O)C1=C(c2ccc(OC)c(OC)c2)C[C@@H]2CC[C@H]1N2C(=O)N1CCC(C)CC1 do in these assays?
Abeta rescue: inactive; aSyn yeast inh: inactive; FUS suppressor: inactive; TDP-43 yeast inh: inactive

Results for O=c1c(-c2ccccc2)c(O)c2ccccc2n1-c1ccccc1 ?
Abeta rescue: inactive; aSyn yeast inh: inactive; FUS suppressor: inactive; TDP-43 yeast inh: 13µM

Results for Nc1c(C(=O)OC2CCCCC2)c2nc3ccccc3nc2n1CC1CCCO1 (configuration not stated) ?
Abeta rescue: inactive; aSyn yeast inh: inactive; FUS suppressor: inactive; TDP-43 yeast inh: 28.2µM

How did COc1cc(C(=O)NCCSc2c(-c3ccccc3)[nH]c3ccccc23)cc(OC)c1OC do in these assays?
Abeta rescue: inactive; FUS suppressor: inconclusive; TDP-43 yeast inh: inconclusive

What do the screens show for `O=C(Nc1cccc(C(F)(F)F)c1)C1CCCN1S(=O)(=O)c1cccc2nsnc12` (configuration not stated)?
Abeta rescue: inactive; FUS suppressor: inactive; TDP-43 yeast inh: inconclusive

How did COC(=O)C1=C(c2ccccc2OCc2ccccc2)C[C@@H]2CC[C@H]1N2C(=O)NCc1ccc(Cl)cc1 do in these assays?
Abeta rescue: inactive; aSyn yeast inh: inactive; FUS suppressor: 32µM; TDP-43 yeast inh: inconclusive

What do the screens show for `O=[N+]([O-])c1ccc2c(c1)Cc1cc(O)ccc1-2`?
Abeta rescue: inactive; aSyn yeast inh: inactive; TDP-43 yeast inh: 3.55µM

How did COc1ccc2nc(N3CCN(C(=O)CS(=O)(=O)c4ccc(C)cc4)CC3)sc2c1 do in these assays?
Abeta rescue: inactive; FUS suppressor: inactive; TDP-43 yeast inh: 12.6µM

How did Cc1nc2ccc(NC(=O)C3COc4ccccc4O3)cc2s1 (configuration not stated) do in these assays?
Abeta rescue: inactive; aSyn yeast inh: inactive; FUS suppressor: inactive; TDP-43 yeast inh: 16µM

What do the screens show for `Cc1ccc(S(=O)(=O)Nc2ccc3ncccc3c2[N+](=O)[O-])cc1`?
Abeta rescue: inactive; aSyn yeast inh: inactive; TDP-43 yeast inh: 3.5µM

Results for O=C(O)C1(Br)CC12c1ccccc1-c1ccccc12 (configuration not stated) ?
Abeta rescue: inactive; aSyn yeast inh: inactive; TDP-43 yeast inh: 13µM

Results for NC(=O)CI ?
aSyn yeast inh: inactive

Results for CN1CC[C@@]2(C)c3cc(O)ccc3N(C)C12 (some centres not stated) ?
aSyn yeast inh: inactive

What do the screens show for `CCC1(C)CC(C(N)=S)CCO1` (configuration not stated)?
Abeta rescue: inactive; aSyn yeast inh: inactive; FUS suppressor: inactive; TDP-43 yeast inh: inactive

Results for COC(=O)C1=C(c2ccc(F)cc2OCc2ccccc2)C[C@@H]2CC[C@H]1N2C(=O)NCc1ccc(Br)cc1 ?
Abeta rescue: inactive; aSyn yeast inh: inactive; FUS suppressor: inconclusive; TDP-43 yeast inh: 3.5µM

Results for c1ccc(N2CCN(c3ncnc4c3nc3n4CCCCC3)CC2)cc1 ?
Abeta rescue: inactive; FUS suppressor: inactive; TDP-43 yeast inh: 14.1µM

How did O=[N+]([O-])c1cccc(O)c1 do in these assays?
Abeta rescue: inactive; aSyn yeast inh: inactive; FUS suppressor: inactive; TDP-43 yeast inh: inconclusive

What do the screens show for `CCOc1ccc2nc(N3CCC(C(=O)N4CCC5(CC4)OCCO5)CC3)sc2c1`?
Abeta rescue: inactive; aSyn yeast inh: inactive; FUS suppressor: inconclusive; TDP-43 yeast inh: inactive

What do the screens show for `COc1ccc2c(c1)CCC1C2CC[C@@]2(C)C1CC[C@@H]2NCCCCCCN1C(=O)C=CC1=O` (some centres not stated)?
aSyn yeast inh: inactive

What do the screens show for `Nc1ccc2c(c1)Cc1cc([N+](=O)[O-])ccc1-2`?
Abeta rescue: inactive; aSyn yeast inh: inconclusive; FUS suppressor: inactive; TDP-43 yeast inh: 8.91µM

Screens as filed in PubChem.
